Test results taken from the supplement of paper PMC6555819.

Key:
Assay in all cases: PBM binding z-score (relative to random genomic background probes); higher = stronger binding; sequences stand for … in GC…GCGATTGACAGCGTAGAATGAAGG
[1] = test system: FXR:RXRa (NR concentration 270 nM, RXRa partner concentration 90 nM)
Outline: (§1)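 Each nuclear receptor dimer, without ligand, was incubated for 1 h on custom Agilent 4×180K protein-binding microarrays. Binding was detected with antibodies against each partner (one per run), and scanned fluorescence was regression-normalized. The binding z-scores are referenced to random human genomic background probes.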

[2] = test system: LXRa:RXRa (NR concentration 270 nM, RXRa partner concentration 90 nM)
Outline: as §1

[3] = test system: LXRa homodimer (NR concentration 270 nM)
Outline: as §1

[4] = test system: LXRb:RXRa (NR concentration 270 nM, RXRa partner concentration 90 nM)
Outline: as §1

[5] = test system: LXRb homodimer (NR concentration 270 nM)
Outline: as §1

[6] = test system: PPARa:RXRa (NR concentration 270 nM, RXRa partner concentration 90 nM)
Outline: as §1

[7] = test system: PPARg:RXRa (NR concentration 180 nM, RXRa partner concentration 90 nM)
Outline: as §1

[8] = test system: PPARg:RXRa 270nM:90nM, anti-RXR (NR concentration 270 nM, RXRa partner concentration 90 nM)
Outline: as §1

[9] = test system: PPARg:RXRa 30nM:10nM, anti-RXR (NR concentration 30 nM, RXRa partner concentration 10 nM)
Outline: as §1

[10] = test system: PPARg:RXRa 90nM:30nM, anti-RXR (NR concentration 90 nM, RXRa partner concentration 30 nM)
Outline: as §1

[11] = test system: PPARg:RXRa DBDmut IVT, anti-RXR (DBD mutation: RXRa K156A/R161A, NR concentration 270 nM, RXRa partner concentration 90 nM)
Outline: as §1

[12] = test system: PPARg:RXRa IVT, anti-PPARg (NR concentration 270 nM, RXRa partner concentration 90 nM)
Outline: as §1

[13] = test system: PPARg DBDmut:RXRa IVT, anti-PPARg (DBD mutation: PPARg1 K132A/R137A, NR concentration 270 nM, RXRa partner concentration 90 nM)
Outline: as §1

[14] = test system: PPARg DBDmut IVT, anti-PPARg (DBD mutation: PPARg1 K132A/R137A, NR concentration 270 nM)
Outline: as §1

[15] = test system: PPARg homodimer (NR concentration 180 nM)
Outline: as §1

[16] = test system: PXR:RXRa (NR concentration 270 nM, RXRa partner concentration 90 nM)
Outline: as §1

[17] = test system: PXR homodimer (NR concentration 270 nM)
Outline: as §1

[18] = test system: RARa:RXR (NR concentration 270 nM, RXRa partner concentration 90 nM)
Outline: as §1

[19] = test system: RARa homodimer (NR concentration 270 nM)
Outline: as §1

[20] = test system: RARb:RXRa (NR concentration 270 nM, RXRa partner concentration 90 nM)
Outline: as §1

| Sequence | PBM binding z-score [1] | PBM binding z-score [2] | PBM binding z-score [3] | PBM binding z-score [4] | PBM binding z-score [5] | PBM binding z-score [6] | PBM binding z-score [7] | PBM binding z-score [8] | PBM binding z-score [9] | PBM binding z-score [10] | PBM binding z-score [11] | PBM binding z-score [12] | PBM binding z-score [13] | PBM binding z-score [14] | PBM binding z-score [15] | PBM binding z-score [16] | PBM binding z-score [17] | PBM binding z-score [18] | PBM binding z-score [19] | PBM binding z-score [20] |
| --- | --- | --- | --- | --- | --- | --- | --- | --- | --- | --- | --- | --- | --- | --- | --- | --- | --- | --- | --- | --- |
| TCTCGGAAGACACGAAGGTCAGAGCTTTCCAGAG | 0.883 | 0.652 | -0.454 | 0.74 | -0.988 | 1.79 | 0.356 | 1.57 | 2.55 | 1.71 | 1.64 | 0.221 | -0.344 | -0.823 | 0.689 | 1.12 | -0.144 | 1.53 | -0.631 | 2.27 |
| CGCACTAGGTCAGAACAGGACAGTGAAGGATGAT | 1.58 | 1.02 | -0.057 | 0.629 | -0.258 | 2.67 | 4.7 | 4.2 | 1.63 | 3.24 | 7.11 | 7.1 | 0.649 | 0.931 | 1.4 | 1.07 | 0.443 | 1.39 | 0.474 | 3.02 |
| ATCTCTAGGTAAAGATAGTTGAGTGAATGCAAAT | 0.323 | 0.358 | -0.0172 | 0.23 | 0.435 | 0.437 | 0.538 | 0.246 | 0.222 | 0.29 | 2.14 | 1.82 | 1.87 | 0.639 | 0.295 | 0.221 | 0.497 | 0.592 | 1.46 | -0.0235 |
| ACAGACAGGTGAGTGAAGGTAACTGAGCTGGACG | 0.439 | -0.0639 | -0.513 | -0.288 | -0.405 | 0.393 | 0.534 | 0.106 | -0.146 | -0.11 | 0.252 | 0.903 | -0.468 | -0.756 | -0.197 | 0.0727 | -0.00734 | 0.487 | -0.0985 | 0.632 |
| CCTTACGGGTCAAGGTTACAGCACGGGTGGTACG | 5.94 | 3.96 | 0.209 | 2.99 | -0.186 | 5.24 | 5.13 | 5.27 | 2.14 | 3.87 | 2.05 | 3.96 | 0.601 | -0.0526 | 1.7 | 3.4 | -0.0469 | 4.47 | 0.176 | 4.45 |
| CCTCGCAGGCCAGGGTCACTCAAGCATTTCGCTT | 2.11 | 1.69 | -0.251 | 2.06 | -0.654 | 3.01 | 0.19 | 1.04 | -0.771 | 0.0823 | -0.539 | 0.241 | -0.923 | -1.57 | 1.02 | 2.49 | -0.431 | 3.1 | -0.222 | 2.54 |
| ATCTCTAGGTAACACTCAGTTCAGTGAAGAACGC | 0.92 | 1.1 | 0.849 | 0.889 | 1.26 | 1.07 | 0.692 | 0.736 | 0.527 | 0.515 | 3.97 | 2.95 | 1.8 | 2.07 | 1.13 | 1.94 | 2.42 | 1.13 | 1.39 | 1.06 |
